Source: PubChem BioAssay (EPA / NIEHS)
Inconclusive results are not listed. Active and inactive are the calls of the source. How the source made its calls: active means hit-call score of the fitted dose curve at least 0.9, where 1 is the maximum; inconclusive means response in the unintended direction; inactive means score below 0.9.

read-out: sulfotransferase (SULT2A), SULT2A1 (gene 6822); assay: CLD_SULT2A_6hr: CellzDirect (CLD) Gene Expression Assay for sulfotransferase (SULT2A) at 6 hours (AID 2283669);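 further: hits raise transcript level above the DMSO vehicle baseline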
Experimental: CLD_6hr is a cell-based, multiplexed-readout assay that uses hepatocyte, a human liver primary cell, with measurements taken at 6 hours after chemical dosing in a 96-well plate.CLD_SULT2A_6hr is one of 16 assay component(s) measured or calculated from the CLD_6hr assay. It is designed to make measurements of mRNA induction, a form of inducible reporter, as detected with chemiluminescence signals by Quantitative Nuclease Protection Assay (qNPA) technology.Data from the assay component CLD_SULT2A_6hr was analyzed at the endpoint, CLD_SULT2A_6hr, in the positive analysis fitting direction relative to DMSO as the negative control and baseline of activity. Using a type of inducible reporter, gain-of-signal activity can be used to understand changes in the reporter gene as they relate to the gene SULT2A1. Furthermore, this assay endpoint can be referred to as a primary readout. To generalize the intended target to other relatable targets, this assay endpoint is annotated to the transferase intended target family, where subfamily is sulfotransferase.
Human hepatocyte cultures were treated daily for two consecutive days with fresh dosing solutions containing appropriate concentrations of the 320 ToxCast chemicals (chemical identities were blinded to CellzDirect and other ToxCast collaborators), vehicle control (0.2% DMSO), and positive control inducers as summarized in Table 1. Due to the large number of treatment groups and chemicals examined, the ToxCast chemicals were divided into two groups (spanning two independent cultures of hepatocytes from separate donor preparations (Hu778: ToxCast plates 1 and 2; Hu776: ToxCast plates 3 and 4). Each preparation of human hepatocyte cultures was treated with respective vehicle control, medium only control, set of six positive controls/reference chemicals for the five hepatic receptor pathways, and a subset of eight of the ToxCast chemicals (indoxacarb, pyrithiobac-sodium, norflurazon, cyhalofop-butyl, methomyl, thiram, acetochlor, and propiconazole). These replicate data, coupled with internal replicates designed within the blinded ToxCast chemical library, provided additional data to evaluate interindividual differences between hepatocyte preparations and their potential impact on chemical profiles.Cell morphology and integrity were evaluated using phase-contrast microscopy as an indicator of hepatocyte cell health (Tyson & Green, 1987). Cultures for each treatment group (i.e., media, vehicle [0.2% DMSO], positive control inducers [multiple concentrations], and the ToxCast chemicals [multiple concentrations]) were observed and cell morphology was assessed relative to vehicle control cultures at each harvest time point (0, 6, 24, or 48 h). […] Images were evaluated at the conclusion of the study to assess changes in cell integrity and account for the effects of chemical exposure on uncharacteristic changes in concentration-dependent gene expression profiles. The results from these determinations of apparent cytotoxicity were annotated (yes/no) alongside the corresponding qNPA data for reference.At the conclusion of each treatment period, hepatocyte cultures (96-well) were washed with 1 volume of HBSS, lysed by addition of 25 ul ArrayPlate lysis buffer (HTG, Tucson, AZ), and 70 ul/well of Denaturation Oil, denatured by incubation at 95C for 10 min, and frozen at approximately -70C until analysis by nuclease protection assay (qNPA) (Roberts et al., 2007). For qNPA analysis, cell lysates were thawed at 50C for approximately 30 min, qNPA probes were added, and samples were incubated at 95C for 10 min to begin the detection process by denaturing the target RNA, dissociating the duplexes and secondary structure hybridization. At the conclusion of the hybridization period, S1 nuclease reagent was added to each sample to digest all nonprotected nucleotides at 50C for 60-90 min. […]

Row | SMILES | outcome | AC50
1 | CC1=NNC(=O)N(/N=C/c2cccnc2)C1 | inactive | 
2 | CSc1nnc(C(C)(C)C)c(=O)n1N | inactive | 
3 | COc1cccc(C(=O)NN(C(=O)c2cc(C)cc(C)c2)C(C)(C)C)c1C | inactive | 
4 | CSc1nc(NC(C)C)nc(NC(C)C)n1 | inactive | 
5 | CCCCN(CC)c1c([N+](=O)[O-])cc(C(F)(F)F)cc1[N+](=O)[O-] | inactive | 
6 | Cc1ccn2nc(S(=O)(=O)Nc3c(F)cccc3F)nc2n1 | inactive | 
7 | CCCOCC(=Nc1ccc(Cl)cc1C(F)(F)F)n1ccnc1 | inactive | 
8 | CCOP(=S)(OCC)Oc1ccc2c(C)c(Cl)c(=O)oc2c1 | inactive | 
9 | C=C(C)[C@H]1Cc2c(ccc3c2O[C@@H]2COc4cc(OC)c(OC)cc4[C@@H]2C3=O)O1 | inactive | 
10 | FC(F)C(F)(F)OCC(Cn1cncn1)c1ccc(Cl)cc1Cl (stereo not given) | inactive | 
11 | CCC(=NOC/C=C/Cl)C1=C(O)CC(C2CCOCC2)CC1=O (stereo not given) | inactive | 
12 | CCOP(=S)(Oc1cnc(C(C)(C)C)nc1)OC(C)C (stereo not given) |  | 10.8 µM (active)
13 | CNC(=O)ON=C(SC)C(=O)N(C)C | inactive | 
14 | CC(C1CC1)C(O)(Cn1cncn1)c1ccc(Cl)cc1 (stereo not given) | inactive | 
15 | COP(=O)(NC(C)=O)SC (stereo not given) | inactive | 
16 | CNC(=O)ON=C(C)SC | inactive | 
17 | Cc1nn(-c2cc(NS(C)(=O)=O)c(Cl)cc2Cl)c(=O)n1C(F)F | inactive | 
18 | CCOP(=S)(OCC)OC(Cl)C(Cl)(Cl)Cl (stereo not given) | inactive | 
19 | O=C(O)c1cc(Oc2ccc(C(F)(F)F)cc2Cl)ccc1[N+](=O)[O-] |  | 0.00442 µM (active)
20 | CCOP(=S)(OCC)Oc1ccc([N+](=O)[O-])cc1 | inactive | 

Row | SMILES | outcome | AC50
21 | COP(=O)(OC)SCn1c(=O)oc2cc(Cl)cnc21 | inactive | 
22 | CCC(CC)Nc1c([N+](=O)[O-])cc(C)c(C)c1[N+](=O)[O-] | inactive | 
23 | CCCCSP(=O)(SCCCC)SCCCC | inactive | 
24 | C[Si](Cn1cncn1)(c1ccc(F)cc1)c1ccc(F)cc1 | inactive | 
25 | CN(C)NC(=O)CCC(=O)O | inactive | 
26 | CC(C)=CC1C(C(=O)OCN2C(=O)C3=C(CCCC3)C2=O)C1(C)C (stereo not given) | inactive | 
27 | CSC1=N[C@@](C)(c2ccccc2)C(=O)N1Nc1ccccc1 | inactive | 
28 | CC(C)N(C(=O)SCC(Cl)=C(Cl)Cl)C(C)C | inactive | 
29 | CCc1cccc(C)c1N(C(=O)CCl)C(C)COC (stereo not given) | inactive | 
30 | CCOC(=O)COc1cc(-c2nn(C)c(OC(F)F)c2Cl)c(F)cc1Cl | inactive | 
31 | O=[N+]([O-])c1cc(C(F)(F)F)c(Cl)c([N+](=O)[O-])c1Nc1ncc(C(F)(F)F)cc1Cl | inactive | 
32 | CCOP(=S)(OCC)SCCSCC | inactive | 
33 | CNc1cnn(-c2cccc(C(F)(F)F)c2)c(=O)c1Cl | inactive | 
34 | Nc1nc(N)nc(NC2CC2)n1 | inactive | 
35 | CC(COc1ccc(Oc2ccccc2)cc1)Oc1ccccn1 (stereo not given) | inactive | 
36 | CCCSP(=O)(OCC)Oc1ccc(Br)cc1Cl (stereo not given) | inactive | 
37 | C#CC(C)(C)NC(=O)c1cc(Cl)cc(Cl)c1 | inactive | 
38 | C#CCC1=C(C)C(OC(=O)C2C(C=C(C)C)C2(C)C)CC1=O (stereo not given) | inactive | 
39 | CC(C)[C@H](C(=O)O[C@H](C#N)c1cccc(Oc2ccccc2)c1)c1ccc(Cl)cc1 | inactive | 
40 | CON=C(C(=O)OC)c1ccccc1CON=C(C)c1cccc(C(F)(F)F)c1 | inactive | 
